Reference: PubChem BioAssay (EPA / NIEHS)
Where “and” joins values, the source holds several entries; their conditions need not be identical. Equal entries are not always repeated. A structure can be active in one record and inactive in another. Calls of active or inactive are those of the source. The calls were made as follows: active = hit-call score of the fitted dose curve at least 0.9, where 1 is the maximum; inactive = score below 0.9.

Tests used:
[1] = CEETOX_H295R_PROG: CeeTox H295R High-throughput Steroidogenesis Assay for Progesterone (PROG) (AID 2283442); conditions: actives raise or lower the signal;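 as to AC50: human H295R adrenal cells primed with 10 µM forskolin before dosing; progesterone secreted into medium by H295R cells measured by HPLC-MS/MS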
Procedure, shortened: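 Steps: seed H295R cells and let them adhere overnight; prime 48 h with 10 uM forskolin; dose with compound in DMSO at 0.1% final for 48 h; extract medium steroids with MTBE; measure progesterone by LC-MS/MS. MTT viability was run in the same wells.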

[2] = read-out: Tumor necrosis factor receptor superfamily member 6 (Homo sapiens) (UniProt P25445); assay: LTEA_HepaRG_FAS: Life Technologies and Expression Analysis (LTEA) Assay for Fas cell surface death receptor (FAS) using HepaRG (AID 2283447); conditions: mRNA level, 48 h; actives raise or lower the signal
Procedure, shortened: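 Differentiated human HepaRG cells, pre-cultured 48 h, were exposed in duplicate for 48 h to 8-point half-log concentrations (top 100 uM, 0.5% DMSO) in serum-free induction medium; FAS mRNA measured by qRT-PCR, normalized to ACTB/GAPDH/POLR2A, bidirectional fit versus DMSO.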

[3] = read-out: Cyclin D2 (CCND2), CCND2 (gene 894); assay: LTEA_HepaRG_CCND2: Life Technologies and Expression Analysis (LTEA) Assay for Cyclin D2 (CCND2) using HepaRG (AID 2283449); conditions: mRNA level, 48 h; actives raise or lower the signal;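 also: CCND2 transcript measured by TaqMan qRT-PCR and normalised to three housekeeping genes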
Procedure, shortened: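 In this HepaRG study, an eight-point concentration series (max 100 uM, 0.5% DMSO) is applied for 48 h. CCND2 mRNA change is derived by qRT-PCR normalised to ACTB, GAPDH and POLR2A.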

[4] = read-out: Cyclin Dependent Kinase Inhibitor 1A (CDKN1A), CDKN1A (gene 1026); assay: LTEA_HepaRG_CDKN1A: Life Technologies and Expression Analysis (LTEA) Assay for Cyclin Dependent Kinase Inhibitor 1A (CDKN1A) using HepaRG (AID 2283450); conditions: mRNA level, 48 h; actives raise or lower the signal
Procedure, shortened: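 Read-out is CDKN1A mRNA by TaqMan qRT-PCR, normalized to three housekeeping genes and fitted in both directions against the DMSO baseline. Human HepaRG cells were treated 48 h with test chemicals up to 100 uM in half-log steps, 0.5% DMSO.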

[5] = read-out: catalase (CAT), CAT (gene 847); assay: LTEA_HepaRG_CAT: Life Technologies and Expression Analysis (LTEA) Assay for catalase (CAT) using HepaRG (AID 2283452); conditions: mRNA level, 48 h; actives raise or lower the signal;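 as to AC50: TaqMan qRT-PCR signal normalized to ACTB GAPDH and POLR2A housekeeping genes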
Procedure, shortened: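 Differentiated HepaRG cells in serum-free induction medium were dosed 48 h in duplicate, eight half-log concentrations from 100 uM in 0.5% DMSO. Transcript measured by TaqMan qRT-PCR, normalised to ACTB/GAPDH/POLR2A, fitted bidirectionally against DMSO.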

[6] = read-out: flavin-containing dimethylaniline monooxygenases 3 (FMO3), FMO3 (gene 2328); assay: LTEA_HepaRG_FMO3: Life Technologies and Expression Analysis (LTEA) Assay for flavin-containing dimethylaniline monooxygenases 3 (FMO3) using HepaRG (AID 2283453); conditions: mRNA level, 48 h; actives raise or lower the signal;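 as to AC50: FMO3 transcript by TaqMan qRT-PCR normalized to ACTB GAPDH and POLR2A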
Procedure, shortened: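 FMO3 transcript quantified by TaqMan qRT-PCR against three housekeeping genes after 48 h chemical exposure of HepaRG cells. Eight-point half-log series, top 100 uM, 0.5% DMSO vehicle; phenobarbital 1mM induction control; up- or down-regulation fitted.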

[7] = read-out: Cytochrome P450 (CYP1A1), CYP1A1 (gene 1543); assay: LTEA_HepaRG_CYP1A1: Life Technologies and Expression Analysis (LTEA) Assay for Cytochrome P450 (CYP1A1) using HepaRG (AID 2283454); conditions: mRNA level, 48 h; actives raise or lower the signal
Procedure, shortened: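 HepaRG, 48 h post-plating switched to serum-free induction medium; 8-pt conc-response (top 100 uM, half-log, 0.5% DMSO), duplicates, 48 h. Lysis in RLT, TaqMan qRT-PCR for CYP1A1; gain or loss vs DMSO.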

[8] = read-out: CFLAR gene, CFLAR (gene 8837); assay: LTEA_HepaRG_CFLAR: Life Technologies and Expression Analysis (LTEA) Assay for CFLAR gene using HepaRG (AID 2283455); conditions: mRNA level, 48 h; actives raise or lower the signal
Procedure, shortened: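 Gain- or loss-of-signal changes in CFLAR transcript were fitted bidirectionally relative to 0.5% DMSO. Cells (HepaRG, duplicate wells) were dosed for 48 h across eight half-log concentrations topping at 100 uM; quantitation by TaqMan qRT-PCR.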

[9] = read-out: Forkhead box O1 (FOXO1), FOXO1 (gene 2308); assay: LTEA_HepaRG_FOXO1: Life Technologies and Expression Analysis (LTEA) Assay for Forkhead box O1 (FOXO1) using HepaRG (AID 2283456); conditions: mRNA level, 48 h; actives raise or lower the signal
Procedure, shortened: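 Using one lot of HepaRG hepatic cells kept in 0.5% DMSO, the team applied test chemicals in duplicate, half-log dilutions from 100 uM, for 48 h. Expression, normalised to ACTB/GAPDH/POLR2A, was compared with vehicle in either direction.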

[10] = CEETOX_H295R_TESTO: CeeTox H295R High-throughput Steroidogenesis Assay for Testosterone (TESTO) (AID 2283457); conditions: actives raise or lower the signal;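 as to AC50: cells exposed to chemicals for 48 h before medium collection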
Procedure, shortened: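 H295R, passage ≤10, 48 h dosing; media extracted with MTBE → HPLC-MS/MS for testosterone; 7-pt standard curve sets LLOQ/ULOQ; bidirectional fit vs DMSO; MTT viability same wells.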

[11] = read-out: growth arrest and DNA damage 45 (GADD45A), GADD45A (gene 1647); assay: LTEA_HepaRG_GADD45A: Life Technologies and Expression Analysis (LTEA) Assay for growth arrest and DNA damage 45 (GADD45A) using HepaRG (AID 2283458); conditions: mRNA level, 48 h; actives raise or lower the signal
Procedure, shortened: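 Transcript induction or loss, quantified by TaqMan qRT-PCR against three housekeeping genes, is the read-out. HepaRG cells received chemicals for 48 h across eight half-log concentrations from 100 uM in 0.5% DMSO; gain and loss fitted relative to DMSO.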

[12] = read-out: Forkhead box O3 (FOXO3), FOXO3 (gene 2309); assay: LTEA_HepaRG_FOXO3: Life Technologies and Expression Analysis (LTEA) Assay for Forkhead box O3 (FOXO3) using HepaRG (AID 2283459); conditions: mRNA level, 48 h; actives raise or lower the signal
Procedure, shortened: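 Gene-expression endpoint: FOXO3 transcript level by qRT-PCR in HepaRG cultures treated 48 h with chemicals up to 100 uM (half-log, 0.5% DMSO vehicle).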

[13] = read-out: ABC Transporter (ABCB1), ABCB1 (gene 5243); assay: LTEA_HepaRG_ABCB1: Life Technologies and Expression Analysis (LTEA) Assay for ABC Transporter (ABCB1) using HepaRG (AID 2283460); conditions: mRNA level, 48 h; actives raise or lower the signal
Procedure, shortened: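 Human liver HepaRG line treated 48 h with up to 100 uM compound (eight half-log points, 0.5% DMSO); ABCB1 mRNA change fitted bidirectionally against DMSO controls.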

[14] = read-out: growth arrest and DNA damage 45 (GADD45B), GADD45B (gene 4616); assay: LTEA_HepaRG_GADD45B: Life Technologies and Expression Analysis (LTEA) Assay for growth arrest and DNA damage 45 (GADD45B) using HepaRG (AID 2283461); conditions: mRNA level, 48 h; actives raise or lower the signal
Procedure, shortened: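 HepaRG, ~100,000 cells/well, 48 h plating; serum-free induction medium; cpd 100 uM top, half-log x8, 0.5% DMSO, duplicate, 48 h; lysis in RLT, RNA isolation, qRT-PCR; norm ACTB/GAPDH/POLR2A; bidirectional fit vs DMSO.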

[15] = read-out: ABC Transporter (ABCC3), ABCC3 (gene 8714); assay: LTEA_HepaRG_ABCC3: Life Technologies and Expression Analysis (LTEA) Assay for ABC Transporter (ABCC3) using HepaRG (AID 2283462); conditions: mRNA level, 48 h; actives raise or lower the signal
Procedure, shortened: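 Human HepaRG, 48 h dosing, 8-pt half-log series from 100 uM, 0.5% DMSO vehicle, duplicates. ABCC3 mRNA by TaqMan qRT-PCR, housekeeping-normalized; bidirectional curve fit vs DMSO.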

[16] = read-out: ABC Transporter (ABCB11), ABCB11 (gene 8647); assay: LTEA_HepaRG_ABCB11: Life Technologies and Expression Analysis (LTEA) Assay for ABC Transporter (ABCB11) using HepaRG (AID 2283463); conditions: mRNA level, 48 h; actives raise or lower the signal
Procedure, shortened: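 Using HepaRG cultures held in 0.5% DMSO, chemicals were tested at half-log dilutions from 100 uM for 48 h. Induction or suppression of ABCB11 mRNA, normalized to ACTB, GAPDH and POLR2A, was fitted bidirectionally against vehicle.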

[17] = read-out: ABC Transporter (ABCC2), ABCC2 (gene 1244); assay: LTEA_HepaRG_ABCC2: Life Technologies and Expression Analysis (LTEA) Assay for ABC Transporter (ABCC2) using HepaRG (AID 2283464); conditions: mRNA level, 48 h; actives raise or lower the signal
Procedure, shortened: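 HepaRG, 48 h post-plating; serum-free induction medium; cpd 8-pt, 100 uM top, half-log, 0.5% DMSO, duplicate, 48 h. Readout: ABCC2 mRNA by qRT-PCR, norm. ACTB/GAPDH/POLR2A. Bidirectional fit vs DMSO baseline.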

[18] = read-out: Broad substrate specificity ATP-binding cassette transporter ABCG2 (Homo sapiens) (UniProt Q9UNQ0); assay: LTEA_HepaRG_ABCG2: Life Technologies and Expression Analysis (LTEA) Assay for ABC Transporter (ABCG2) using HepaRG (AID 2283465); conditions: mRNA level, 48 h; actives raise or lower the signal
Procedure, shortened: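 Gene expression of ABCG2 in HepaRG liver cells is quantified by qRT-PCR following 48 h exposure across an eight-point series topping at 100 uM. Values come from bidirectional fitting relative to DMSO vehicle.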

[19] = read-out: Fatty acid synthase (Homo sapiens) (UniProt P49327); assay: LTEA_HepaRG_FASN: Life Technologies and Expression Analysis (LTEA) Assay for Fatty Acid Synthase (FASN) using HepaRG (AID 2283448); conditions: mRNA level, 48 h; actives raise or lower the signal
Procedure, shortened: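 Cells were plated, cultured 48 h, switched to serum-free induction medium, then dosed in duplicate (max 100 uM, half-log dilutions, 0.5% DMSO) for 48 h. RNA was then isolated and FASN quantified by qRT-PCR.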

[20] = read-out: Cyclin D1 (CCND1), CCND1 (gene 595); assay: LTEA_HepaRG_CCND1: Life Technologies and Expression Analysis (LTEA) Assay for Cyclin D1 (CCND1) using HepaRG (AID 2283451); conditions: mRNA level, 48 h; actives raise or lower the signal;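 as to AC50: TaqMan qRT-PCR transcript level normalised to ACTB GAPDH and POLR2A housekeeping genes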
Procedure, shortened: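 HepaRG plated 48 h, medium switched to serum-free induction medium, chemicals added in duplicate (top 100 uM, half-log steps, 0.5% DMSO) for 48 h, cells lysed, RNA measured by TaqMan qRT-PCR.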

Measured: AC50

Fatty acid synthase (Homo sapiens), sequence (P49327 whole entry, looked up): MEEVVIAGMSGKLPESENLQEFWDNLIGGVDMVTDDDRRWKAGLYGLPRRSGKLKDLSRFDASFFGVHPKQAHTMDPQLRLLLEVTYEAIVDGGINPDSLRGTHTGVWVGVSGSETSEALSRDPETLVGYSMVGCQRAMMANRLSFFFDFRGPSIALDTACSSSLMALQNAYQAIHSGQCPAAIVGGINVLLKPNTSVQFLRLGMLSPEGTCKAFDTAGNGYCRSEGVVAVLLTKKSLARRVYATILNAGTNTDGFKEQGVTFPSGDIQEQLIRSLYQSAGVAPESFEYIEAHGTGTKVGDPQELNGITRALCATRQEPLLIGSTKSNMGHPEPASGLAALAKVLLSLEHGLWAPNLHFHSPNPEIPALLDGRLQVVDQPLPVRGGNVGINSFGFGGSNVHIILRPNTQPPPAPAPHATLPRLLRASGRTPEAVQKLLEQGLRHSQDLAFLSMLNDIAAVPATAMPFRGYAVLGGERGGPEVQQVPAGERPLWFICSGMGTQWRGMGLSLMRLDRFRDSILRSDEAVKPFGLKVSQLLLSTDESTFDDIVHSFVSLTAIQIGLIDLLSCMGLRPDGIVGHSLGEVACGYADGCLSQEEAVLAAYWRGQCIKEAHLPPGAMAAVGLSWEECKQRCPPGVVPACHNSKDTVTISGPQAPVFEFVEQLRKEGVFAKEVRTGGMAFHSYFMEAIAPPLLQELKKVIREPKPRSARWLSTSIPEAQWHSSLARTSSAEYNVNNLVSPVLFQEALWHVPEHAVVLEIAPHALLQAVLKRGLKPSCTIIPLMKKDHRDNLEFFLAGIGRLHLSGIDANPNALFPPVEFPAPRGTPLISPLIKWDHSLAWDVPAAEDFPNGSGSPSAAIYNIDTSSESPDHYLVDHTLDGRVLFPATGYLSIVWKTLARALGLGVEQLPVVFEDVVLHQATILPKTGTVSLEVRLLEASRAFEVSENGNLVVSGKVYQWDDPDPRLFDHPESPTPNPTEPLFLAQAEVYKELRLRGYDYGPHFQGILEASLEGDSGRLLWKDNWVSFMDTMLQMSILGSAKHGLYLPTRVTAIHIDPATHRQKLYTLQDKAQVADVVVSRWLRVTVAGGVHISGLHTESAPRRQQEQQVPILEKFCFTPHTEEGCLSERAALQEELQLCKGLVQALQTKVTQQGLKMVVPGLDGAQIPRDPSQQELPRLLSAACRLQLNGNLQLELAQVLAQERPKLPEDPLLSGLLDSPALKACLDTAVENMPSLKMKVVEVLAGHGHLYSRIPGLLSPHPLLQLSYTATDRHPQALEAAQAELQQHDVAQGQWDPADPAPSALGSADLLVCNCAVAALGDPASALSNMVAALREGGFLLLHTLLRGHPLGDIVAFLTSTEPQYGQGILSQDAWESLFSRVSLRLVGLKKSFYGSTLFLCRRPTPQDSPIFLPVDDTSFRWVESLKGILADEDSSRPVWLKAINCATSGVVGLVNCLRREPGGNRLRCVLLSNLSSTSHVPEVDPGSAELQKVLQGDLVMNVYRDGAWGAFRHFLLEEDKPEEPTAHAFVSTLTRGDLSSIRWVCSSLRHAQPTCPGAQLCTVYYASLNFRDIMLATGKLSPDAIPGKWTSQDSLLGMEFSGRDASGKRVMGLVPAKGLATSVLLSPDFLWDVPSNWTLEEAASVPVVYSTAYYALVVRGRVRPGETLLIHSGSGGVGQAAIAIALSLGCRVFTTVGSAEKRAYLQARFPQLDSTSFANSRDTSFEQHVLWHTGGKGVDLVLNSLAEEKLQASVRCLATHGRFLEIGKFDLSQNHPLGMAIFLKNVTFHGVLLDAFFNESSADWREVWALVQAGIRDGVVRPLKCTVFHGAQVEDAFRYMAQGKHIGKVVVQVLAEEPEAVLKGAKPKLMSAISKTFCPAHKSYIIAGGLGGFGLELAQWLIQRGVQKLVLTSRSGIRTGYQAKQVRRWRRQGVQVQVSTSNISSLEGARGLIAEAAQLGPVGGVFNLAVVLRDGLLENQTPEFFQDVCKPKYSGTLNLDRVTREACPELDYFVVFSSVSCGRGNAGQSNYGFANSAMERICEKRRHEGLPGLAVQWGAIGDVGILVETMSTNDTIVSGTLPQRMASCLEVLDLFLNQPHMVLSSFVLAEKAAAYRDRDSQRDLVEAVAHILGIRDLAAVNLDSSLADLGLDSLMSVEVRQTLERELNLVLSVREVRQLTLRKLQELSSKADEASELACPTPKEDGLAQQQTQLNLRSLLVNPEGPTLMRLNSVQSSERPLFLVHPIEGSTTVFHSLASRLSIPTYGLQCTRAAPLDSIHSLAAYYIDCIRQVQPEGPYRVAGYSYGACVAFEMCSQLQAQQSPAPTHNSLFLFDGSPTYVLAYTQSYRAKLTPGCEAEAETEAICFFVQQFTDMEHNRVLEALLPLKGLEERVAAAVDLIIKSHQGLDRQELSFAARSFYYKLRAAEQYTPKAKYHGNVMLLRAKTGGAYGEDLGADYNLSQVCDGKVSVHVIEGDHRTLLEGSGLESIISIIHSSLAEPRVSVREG
Broad substrate specificity ATP-binding cassette transporter ABCG2 (Homo sapiens), sequence (Q9UNQ0 whole entry, looked up): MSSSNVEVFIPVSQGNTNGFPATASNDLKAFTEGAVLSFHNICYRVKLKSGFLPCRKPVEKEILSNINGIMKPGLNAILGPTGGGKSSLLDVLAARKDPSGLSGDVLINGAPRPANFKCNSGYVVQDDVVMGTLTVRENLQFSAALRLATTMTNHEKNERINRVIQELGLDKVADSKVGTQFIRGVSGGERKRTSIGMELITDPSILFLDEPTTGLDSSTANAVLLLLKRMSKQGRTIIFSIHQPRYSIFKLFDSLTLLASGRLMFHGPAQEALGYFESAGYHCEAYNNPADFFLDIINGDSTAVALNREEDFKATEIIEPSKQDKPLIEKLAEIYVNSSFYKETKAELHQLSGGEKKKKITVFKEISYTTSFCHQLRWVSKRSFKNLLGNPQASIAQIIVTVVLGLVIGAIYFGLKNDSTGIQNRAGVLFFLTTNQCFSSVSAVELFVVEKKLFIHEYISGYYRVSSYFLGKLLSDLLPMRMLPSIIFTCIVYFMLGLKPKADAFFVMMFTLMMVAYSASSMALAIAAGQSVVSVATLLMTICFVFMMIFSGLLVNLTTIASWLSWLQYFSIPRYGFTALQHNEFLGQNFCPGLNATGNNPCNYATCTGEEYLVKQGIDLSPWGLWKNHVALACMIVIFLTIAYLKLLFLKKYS

CN(C)C(=O)Nc1ccc(Cl)c(Cl)c1
active: [6] 50 µM | [7] 27 µM | [10] 28.1 µM | [12] 22.2 µM | [14] 66.5 µM | [16] 50 µM | [18] 36.4 µM
not listed: [19] | [20]
inactive: all other assays above

CC(=O)[C@H]1CC[C@H]2[C@@H]3CCC4=CC(=O)CC[C@]4(C)[C@H]3CC[C@]12C
active: [1] 5 µM | [2] 60.6 µM | [4] 16.8 µM | [5] 50 µM | [6] 34.1 µM | [7] 34.6 µM | [8] 77.8 µM | [9] 80.5 µM | [11] 47.8 µM | [13] 79.3 µM | [14] 30 µM | [15] 28.2 µM | [16] 58.5 µM | [17] 78.9 µM | [18] 12.5 µM
inactive: [3] | [12]

CC(C)(C)[C@@H](O)[C@@H](Cc1ccc(Cl)cc1)n1cncn1
active: [7] 33.9 µM | [13] 8.74 µM | [17] 13.1 µM
not listed: [10] | [14] | [19] | [20]
inactive: all other assays above

CC(C)(c1ccc(O)cc1)c1ccc(O)cc1
active: [7] 11.7 µM | [10] 3.57 µM | [13] 50 µM
inactive: [1] | [2] | [19] | [3] | [4] | [5] | [6] | [7] | [8] | [9] | [10] | [11] | [12] | [13] | [14] | [15] | [16] | [17] | [18]

CCOC(=O)c1ccc(O)cc1
active: [1] 36.5 µM
not listed: [10] | [19] | [20]
inactive: all other assays above

S=C(S)NCCNC(=S)S.[Mn+2].[S-]C([S-])=NCCN=C([S-])[S-].[Zn+2]
inactive: [1] | [2] | [3] | [4] | [20] | [9] | [11] | [12]
active: [2] 1.63 µM | [4] 25 µM and 3.66 µM | [20] 0.187 µM | [5] 881 nM and 1.09 µM and 1.05 µM | [6] 4.22 µM and 2.04 µM and 2.68 µM | [7] 116 nM and 122 nM | [8] 1.31 µM and 1.18 µM and 1.48 µM | [9] 4.79 µM and 9.06 µM | [11] 3.61 µM and 2.03 µM | [12] 1.62 µM and 1.21 µM | [13] 881 nM and 993 nM and 732 nM | [14] 3.12 µM and 2.14 µM and 4.41 µM | [15] 717 nM and 898 nM and 1.03 µM | [16] 695 nM and 718 nM and 693 nM | [17] 1.09 µM and 988 nM and 1.44 µM | [18] 200 nM and 267 nM and 401 nM
